NPC1 prom act: activates the NPC1 promoter | Huh7 NPC1 promoter luciferase reporter, 24 h | Potency, µM (series often up to 9.22 µM), for the others: top-dose activation, usual class: activators | 320,000 compounds, 2.4% hits; also: % of control where 0% means no effect; nearly all actives have a fitted effect of over 60% in size
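Luminescence from an NPC1 promoter-driven luciferase reporter in stably transfected Huh7 cells was measured after 24 h compound treatment at 37 °C, followed by 10 min ambient incubation with luciferase detection reagent.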
Luc counter: counter-screen: inhibitors of Kinase-Glo firefly luciferase; Kinase-Glo luciferase, ATP luminescence, 8 min; Potency, µM (titrated, usually from 38.3 µM), for the others: top-dose activity change, negative = inhibition, most hits filed as inhibitors; 200,000 compounds, 0.28% hits; also: % is scaled to controls: 0 for no effect and ±100 for the full control effect; nearly all actives have a fitted effect of over 60% in size
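Recombinant Kinase-Glo luciferase, 10 uM ATP (linear range), luciferin; imidazole pH 7.2 / KCl / MgCl2 / Tween / BSA buffer; 8 min RT; luminescence.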
SMN2 splice enh: increases expression of the SMN2 splice variant; HEK293 SMN2-luciferase splicing reporter, luminescence, 30-36 h; Potency, µM (doses to about 46.1 µM), without a hit: at the highest dose activity change, positive = activation, hits mostly activators; 210,000 compounds, 2.8% hits; AID 1458; also: % of control where 0% means no effect; nearly all actives have a fitted effect of over 55% in size
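HEK293 cells carry an SMN2 minigene-luciferase reporter in which exon 7 inclusion puts luciferase in frame. Cells were seeded at 2000 cells/well, attached for 10-12 hours, then exposed to compounds for 30-36 hours at 37C before ONE-Glo luminescence.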
FLuc counter: firefly luciferase modulation, counter-screen for miR-21 project. Potency, µM (highest dose often 57.5 µM), without a hit: at the highest dose activity change, negative = inhibition, actives largely listed as inhibitors. P08659. purified FLuc, Km substrates, luminescence inhibition. 360,000 compounds, 6.9% hits;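 also: plate controls were vehicle for no effect and reference inhibitor for full effect; nearly all actives have a fitted effect of over 55% in size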
Target sequence (P08659 whole entry, looked up): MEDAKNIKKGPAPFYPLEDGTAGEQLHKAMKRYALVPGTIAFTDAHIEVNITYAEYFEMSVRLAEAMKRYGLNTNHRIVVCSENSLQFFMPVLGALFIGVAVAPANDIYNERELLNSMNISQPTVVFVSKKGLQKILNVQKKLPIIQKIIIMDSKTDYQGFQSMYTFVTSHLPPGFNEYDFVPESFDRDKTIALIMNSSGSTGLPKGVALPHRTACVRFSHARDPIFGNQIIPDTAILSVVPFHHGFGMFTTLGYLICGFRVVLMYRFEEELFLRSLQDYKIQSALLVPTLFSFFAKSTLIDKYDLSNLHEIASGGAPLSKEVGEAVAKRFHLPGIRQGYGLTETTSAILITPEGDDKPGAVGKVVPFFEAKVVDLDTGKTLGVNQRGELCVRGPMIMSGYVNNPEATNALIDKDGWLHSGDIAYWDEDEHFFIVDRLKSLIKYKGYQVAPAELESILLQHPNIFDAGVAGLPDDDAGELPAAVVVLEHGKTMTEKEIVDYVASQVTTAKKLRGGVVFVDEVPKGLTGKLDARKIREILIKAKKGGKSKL
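Biochemical qHTS of compounds, final roughly 60 µM downward over six points, against 10 nM purified firefly luciferase using Km concentrations of substrates (10 uM D-luciferin, 10 uM ATP) in Tris acetate pH 7.5 buffer; luminescence output.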
Rab9 promoter act: activators of Rab9 promoter | Huh7 Rab9 promoter-luciferase reporter, luminescence, 24 h | AID 485297 | 320,000 compounds, 2.8% hits | Potency, µM (top dose mostly 9.22 µM), without a hit: at the top dose activation, negative = inhibition, most hits filed as activators; also: % of control where 0% means no effect; nearly all actives have a fitted effect of over 60% in size
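Rab9 promoter-driven luciferase in stably transfected Huh7 cells; 1500 cells/well rested 2 h, exposed to compound in DMSO for 24 h at 37 °C, 5% CO2. Luminescence read 10 min after adding luciferase reagent at ambient temperature.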
ELG1 genotox: induces genotoxicity in HEK293T cells with luciferase-tagged ELG1. Potency, µM (top dose mostly 46 µM), for the others: at the top dose activity change, positive = activation, actives largely listed as activators. HEK293T ELG1-luciferase reporter, luminescence, 16 h. 330,000 compounds, 1.3% hits; also: % of control where 0% means no effect; nearly all actives have a fitted effect of over 60% in size
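Screening used a luciferase reporter fused to human ELG1 in HEK293T cells. Luminescence was read on a CCD plate imager after 16 hr exposure and 30 min ONE-Glo incubation.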
An asterisk follows results filed as active; u = inconclusive; x = no result given; [ ] = dose if it differs, or a comment. An excerpt weighted towards active compounds, which were near 7.3% of everything screened. Calls follow the shape of the dose curve; as a rule, active = well fitted curve in the direction sought with a large enough effect; inconclusive = small, poorly fitted or top-dose-only effect, or another doubt; inactive = no such curve, though single readings can be large; an effect the other way counts as inactive or inconclusive. Potency is read from the fitted curve at half-maximal effect.

SMILES | NPC1 prom act | Luc counter | SMN2 splice enh | FLuc counter | Rab9 promoter act | ELG1 genotox
Cc1ccc(S(=O)(=O)Nc2cc(C(=O)N3CCC4(CC3)OCCO4)ccc2N2CCCCC2)cc1 | 0.6% | 1.3% | 13.9% | 8.1% | 1.4% | -5.7%
CCOC(=O)C1(c2ccccc2)Oc2ccccc2C(c2ccc(OC)cc2)=C1C(=O)OC (stereo unspecified) | x | -0.3%[39.9 µM] | x | x | x | -1.6%
C=CCn1c(O)c(/C=C/C=Nc2ccccc2)c(=O)[nH]c1=O | -3.3% | 2.4% | -5.6% | -2.6% | -4.8% | 0.1%
CN1C(=O)C(=Cc2ccccc2OCc2ccccc2Cl)C(=O)N(C)C1=O | -3.6% | -2.3% | 6.4% | u | -3.8% | -0.6%
CC/C(=N\Nc1ccccc1)c1c(O)n(C)c(=O)n(C)c1=O | 0.8% | 2.9% | -39.4% | -1.5% | -12.9% | -0.4%
CCCCOC(=O)c1ccccc1N | x | x | -6.2% | x | x | x
Cc1ccc(C2(O)CCN3CCCCC32)cc1 (stereo unspecified) | 11.0% | -0.7% | -5.8% | 0.5% | -6.7% | 0.1%
CN(C)c1ccc(/C=C/C=C/c2sc3ccccc3[n+]2C)cc1 | -26.2% | x | x | u | -35.5% | -9.8%
O=C1NC(=O)N(c2ccc3c(c2)OCO3)C(=O)/C1=C\c1ccc(-c2ccccc2C(=O)O)o1 | -4.0% | x | x | 15.1µM* | -3.3% | 0.5%
Cc1cccc(N2C(=O)NC(=O)/C(=C/c3ccc(-c4ccc(C(=O)O)c(Cl)c4)o3)C2=O)c1 | -6.4% | 1.6% | 13.4% | 6.01µM* | -2.3% | 10.5%
COc1ccc(N2C(=O)CS(=O)C(c3ccccc3)C2=O)cc1 (stereo unspecified) | 12.4% | -0.9% | 4.2% | 23.9µM* | 12.2% | 13.9%
N#CC(C#N)=NNc1ccc([N+](=O)[O-])cc1 | 0.1% | x | x | 16.9µM* | -6.8% | -10.8%
Nc1ccccc1C(=O)OCCc1ccccc1 | 1.12µM* | x | 14.1µM* | 1.9µM* | 0.794µM* | u
CCN(CC)S(=O)(=O)c1ccc(NN=C(C#N)C#N)cc1 | 0.9% | -2.8% | x | u | -6.6% | -20.5%
CCCCCCOC(=O)c1ccccc1N | 1.0% | -2.6% | 22.4% | 16.9µM* | -3.6% | u
CN(C)c1ccc(/C=C/c2cc[n+](C)c3ccccc23)cc1 | -38.0% | 12.6µM* | -100.0% | u | -30.3%[1.84 µM] | 7.6%
CN1C(=O)C(=Cc2c(OCc3cnc(Cl)s3)ccc3ccccc23)C(=O)N(C)C1=O | 22.4% | 1.0% | 2.9% | 19µM* | u | u
O=C1NC(=O)N(c2ccc3c(c2)OCO3)C(=O)/C1=C\c1ccsc1 | -4.1% | x | x | 23.9µM* | 2.2% | -1.4%
C/C(=N\NC(=S)Nc1ccccc1)c1c(O)n(C)c(=O)n(C)c1=O | 6.3% | -0.4% | 28.1% | 12µM* | -1.9% | 6.6%
CO[C@H]1C=C2CCN(C)[C@@H]2[C@@H]2c3cc4c(cc3C(=O)O[C@H]21)OCO4 | x | -1.2%[17.1 µM] | -5.5%[20.6 µM] | x | x | x
CCN1CCN(c2nc([N+](=O)[O-])nn2C)CC1 | -2.9% | x | x | -0.7% | -3.2% | 0.8%
CC(C)n1c(O)c(C2c3cc(Cl)ccc3Oc3[nH]c(=O)n(C(C)C)c(=O)c32)c(=O)[nH]c1=O (stereo unspecified) | -47.8% | x | x | u | -48.0% | -21.0%
O=C1NC(=O)N(c2ccc3c(c2)OCO3)C(=O)/C1=C/c1ccc(N2CCCCC2)o1 | -5.9% | 0.1% | -15.6% | -10.1% | 0.8% | 10.0%
Cc1oc(-c2ccc(Cl)cc2)nc1CN1C(=O)CN=C(c2ccccc2)c2ccccc21 | x | x | x | 0.8% | x | x

Source: PubChem (National Center for Advancing Translational Sciences (NCATS))
